This is a sample that favours compounds with a hit; in the whole collection about 2.5% have one here.
VACV Venus inh = inhibitors of vaccinia virus (Venus reporter); Vaccinia virus Venus reporter expression, fluorescence; Potency, µM (series often up to 36.5 µM), for the others: at the top dose activity change, negative = inhibition, most hits filed as inhibitors; 330,000 tested, 0.46% active; calls by dose curve; tested in A549 cells; note: nearly all actives have a fitted effect of over 30% in size
Vaccinia mCherry = inhibitors of vaccinia virus infection (mCherry reporter signal). Vaccinia virus mCherry reporter infection, fluorescence. Potency, µM (series often up to 36.5 µM), for the others: top-dose activity change, negative = inhibition, most hits filed as inhibitors. 310,000 tested, 0.63% active. AID 720579; calls by dose curve; tested in A549 cells; note: nearly all actives have a fitted effect of over 35% in size
LASV entry inh = Lassa virus entry inhibition. Lassa virus pseudotype entry inhibition, cell reporter. Potency, µM (top dose mostly 37.9 µM), for inactives: top-dose activity change, negative = inhibition, hits mostly inhibitors. 300,000 tested, 1.2% active. AID 540256; calls by dose curve; tested in HEK293 cells; note: nearly all actives have a fitted effect of over 50% in size
Marburg entry inh = inhibitors of Marburg virus binding or cell entry. Marburg virus pseudotyped entry inhibition, cell reporter. 300,000 tested, 1.8% active. Potency, µM (titrated, usually from 37.8 µM), for inactives: top-dose activity change, negative = inhibition, most hits filed as inhibitors; calls by dose curve; tested in HEK293 cells
* marks the source's active call; other numbers are inactive results; i = inactive; ? = inconclusive; · = no result given; ! = a repeat was not active; [ ] = another dose, or the depositor's remark. % is set by controls: 0 for no effect and ±100 for the full control effect; potency is the fitted concentration of half-maximal effect.

SMILES	VACV Venus inh	Vaccinia mCherry	LASV entry inh	Marburg entry inh
O=C(NNc1nc(-c2ccccc2)cs1)c1ccccc1	-6.9%	-25.4%	?	?
COc1ccc(CS(=O)(=O)/C(Cl)=C(/Cl)C(=O)Nc2ccc(OC)nc2)cc1	10µM*	·	6.31µM*	2.82µM*
Oc1ccc(N=Nc2ccc(Br)cc2)c(O)c1	?	-23.9%	·	·
Cc1oc(-c2cccc(NC(=O)c3ccccn3)c2)nc1CNC(=O)C#Cc1ccccc1	-16.0%	-3.3%	·	·
Cn1c(=N)n(CC(=O)c2ccc(Br)cc2)c2ccccc21	-25.2%	i	10µM*	?
CC(C)(C)c1cc([N+](=O)[O-])cc(C(C)(C)C)c1O	·	·	16.4µM*	6.51µM*
CCOc1ccccc1C=NNC(=O)C(=O)NN=Cc1ccccc1OCC	-11.4%	i	-5.1%	25.0%
CC(C)=CCN1C(=O)[C@@]2(CC(C)=CC[C@@H](COc3ccccc3)O2)c2ccccc21	·	·	?	3.3%[14.2 µM]
COc1cc2c(cc1OC)C1C(=O)c3ccc4c(c3OC1CO2)CC(C(C)C)O4 (stereo not given)	-28.2%	?	?	3.55µM*
Cc1cc(Oc2ccc(Cl)cc2Cl)nc(C#N)n1	-29.6%	?	·	·
Cc1ccccc1Cc1nc2cccnc2n1C1CCN(C(=O)CC2NC(=O)c3ccccc32)CC1 (stereo not given)	6.4%	-5.6%	·	·
CC(C)=CCCC(C)=CCON=C1C[C@@H](O)[C@@H](O)[C@@H]2[C@H]3C(=O)N(Cc4ccccc4)C(=O)[C@@H]3CC[C@@H]12	·	·	·	3.0%[14.2 µM]
CC[C@@H](CO)Nc1nc(NCc2ccccc2)c2ncn(C(C)C)c2n1	·	·	?	-43.9%
COc1cc(/C=N/NC(=O)c2cccnc2)ccc1OS(=O)(=O)c1ccc(C)cc1	-0.1%	i	1.2%	-18.1%
C/C(=N\Nc1nc(-c2ccccc2)cs1)c1cccs1	-9.0%	i	?	?
O=C(O)c1cc(O)c2c(c1)[C@H]([C@H]1c3cc(C(=O)O)cc(O)c3C(=O)c3c(O[C@@H]4O[C@H](CO)[C@@H](O)[C@H](O)[C@H]4O)cccc31)c1cccc(O[C@@H]3O[C@H](CO)[C@@H](O)[C@H](O)[C@H]3O)c1C2=O	2.8%	-9.7%	·	·
CCOC(=O)C1C(=O)C=C(c2ccc(C)cc2)CC1c1ccccc1 (stereo not given)	-6.4%	-16.1%	15.8µM*	19.6%[46.1 µM]
COc1ccc(/C=C2/CCCC(CN(C)C)C2=O)cc1 (stereo not given)	-9.8%	-5.0%	-13.0%	-16.5%
C/C=C(\C)NNC(=O)Cc1ccc(OC)cc1	-15.3%	-8.3%	·	·
CC(=O)N1CCCc2cc(S(=O)(=O)N3CCCC(C(=O)N4CCN(c5cc(C)ccc5C)CC4)C3)ccc21 (stereo not given)	-18.1%	-16.3%	5.62µM*	?
CCN1CCN(C(=O)c2ccc(-c3nc4ccccc4s3)s2)CC1	-19.6%	-21.9%	·	·
COc1cc(C(=S)N2CCCC2)ccc1OS(=O)(=O)c1ccc(NC(C)=O)cc1	·	·	16.4µM*	-24.4%
Cc1ccc2c(c1C)-c1c(ccc(C)c1C)C(=O)C2=O	10µM*	?	?	?
COc1ccc(C[C@H](N)C(=O)N[C@H]2[C@@H](O)[C@H](n3cnc4c(N(C)C)ncnc43)O[C@@H]2CO)cc1	1.58µM*	1.26µM*	·	·
CCC1CN(Cc2cccn2-c2ccccn2)Cc2cc(OC)ccc2O1 (stereo not given)	5.3%	-8.6%	·	·
SMILES	VACV Venus inh	Vaccinia mCherry	LASV entry inh	Marburg entry inh
CC(=O)NNc1nc2ccccc2s1	-3.2%	-13.7%	?	0.8%
Nc1ccc2oc(-c3ccccc3Cl)cc(=O)c2c1O	0.891µM*	0.794µM*	1.6%	-5.2%
Cc1sc2ncnc(SC(C)C(=O)N3c4ccccc4Sc4ccccc43)c2c1C (stereo not given)	-8.1%	-25.1%	?	11.2µM*
O=C1c2ccccc2C(=O)C1c1nccc2ccccc12	0.0%	-13.3%	?	2.51µM*
CCC1CN(CC(=O)NC(C)c2cn(C)nc2C)Cc2cc(OC)ccc2O1 (stereo not given)	3.0%	-8.8%	·	·
CN(C)C(CNC(=O)CCc1nc2sc3c(c2c(=O)[nH]1)CCCC3)c1ccccc1 (stereo not given)	-16.7%	-17.0%	-0.5%	10µM*
O=C(c1ccc(-c2nc3ccccc3s2)s1)N1CCOCC1	-13.5%	i	3.55µM*	?
COc1cc(/C=N/NC(=O)c2sc(N)c(C#N)c2C)ccc1O	?	-6.1%[1.46 µM]	-6.8%	4.47µM*
CCCC(=O)N1CCN(c2ccc(NC(=O)c3ccc([N+](=O)[O-])o3)cc2Cl)CC1	?	10µM*	?	?
COc1ccc(CCc2nnc(CCC(=O)N(C)Cc3ccnc4ccccc34)o2)cc1	-8.7%	-3.6%	12.6µM*	?
CCn1c(=N)n(CC(=O)c2ccc(OC)cc2)c2ccccc21	?	·	?	10µM*
CC(C)(C)c1cc(CCC(=O)NCCc2ccccn2)cc(C(C)(C)C)c1O	-13.5%	-16.7%	·	-28.1%[46.1 µM]
Cc1ccccc1N=C1SC(CC(=O)Nc2ccc3ccccc3c2)C(=O)N1Cc1ccccn1 (stereo not given)	?	-26.7%	16.4µM*	?
C=C1NN(Cc2ccccc2)C(=O)N1c1ccc(OCc2ccccc2)cc1	-12.2%	i	·	·
CCCN1CNc2c(c(=O)[nH]c(=S)n2CCc2ccccc2OC)C1	-13.0%	-9.7%	·	·
COc1ccccc1C1CN(CC(=O)N2CCC(N3CCOCC3)CC2)Cc2ccccc2O1 (stereo not given)	-2.7%	-3.5%	·	·
Cc1cc(C)c(-c2csc(NC(=O)c3n[nH]c(=O)c4ccccc34)n2)c(C)c1	-12.3%	-13.3%	?	?
O=C(NCCCN1CCC(Cc2ccccc2)CC1)C1CC(=O)N(C2CCCCCC2)C1 (stereo not given)	-14.9%	-16.4%	-12.1%	14.1µM*
CC(CCc1ccccc1)NC(=O)COC(=O)c1cccc2ccccc12 (stereo not given)	-8.9%	i	?	?
Cc1cc(C(=O)Nc2cnc3ccccc3c2)ccc1[N+](=O)[O-]	-7.9%	i	?	?
COc1ccc(OC)c(NC(=O)CCNC(=O)Cn2cnc3ccccc3c2=O)c1	-7.8%	-16.2%	19.7%[46.1 µM]	-1.3%[46.1 µM]
OCCN1CCN(Cc2ccc3c(c2)CN(Cc2cccn2-c2ccccn2)CCO3)CC1	-13.4%	-10.4%	·	·
CCOC(=O)[C@]12C[C@]3(OC)CCN(C(=O)N[C@@H]1c1ccccc1)[C@@H]32	·	·	-19.5%[14.3 µM]	9.7%[14.2 µM]
C=CC(=O)N1C/C(=C/c2ccc(F)cc2)C(=O)/C(=C\c2ccc(F)cc2)C1	7.94µM*	?	2.51µM*	?
CCOC(=O)C1=C(c2ccccc2)N=c2s/c(=C\c3cccc(O)c3)c(=O)n2C1c1cccs1 (stereo not given)	?	-20.8%	16.4µM*	?
SMILES	VACV Venus inh	Vaccinia mCherry	LASV entry inh	Marburg entry inh
O=C(COc1ccccc1C(=O)Nc1cccc([N+](=O)[O-])c1)Nc1ccc(Br)cc1	-14.0%	?	·	·
Nc1ccc(-c2cnc(N)c(C(=O)c3cccnc3)n2)cn1	10µM*	?	·	·
C[C@H]1CC[C@H]2C(=O)N(Cc3ccccc3)C[C@H](O)CN2[C@H]1c1cccc(Br)c1	·	·	13.8%[14.3 µM]	-5.3%[14.2 µM]
C=C=CCCN1C(=O)NC(c2ccccc2)C(C(=O)OC)=C1C (stereo not given)	·	·	·	-18.5%[14.2 µM]
COc1ccc2[nH]cc(CCN3C(=O)CCC3=O)c2c1	-12.9%	·	-7.7%	8.3%
OC(COc1ccc2cc(Br)ccc2c1)CN1CCCC1 (stereo not given)	·	·	-0.2%	8.2µM*
COc1cccc2c1C(=O)c1c(O)c3c(c(O)c1C2=O)C[C@@](O)(C(=O)CO)C[C@@H]3O[C@H]1C[C@H](N)[C@H](OC2CCCCO2)[C@H](C)O1 (stereo not given in full)	441.3%	311.2%	1.12µM*	1.25µM*
C/C(=N\NC(=O)c1cc(-c2cccc(OC(C)C)c2)nc2ccccc12)c1cccnc1	-1.3%	?	?	?
O=C(CNC(=O)c1cccc(F)c1)N/N=C/c1cc(Br)ccc1OC(=O)/C=C/c1ccco1	·	·	?	18.3µM*
Cc1ccc(S(=O)(=O)Nc2cccc3ncccc23)s1	?	?	8.91µM*	10µM*
